Results taken from the supplement of paper PMC8728848.
Only a selection was taken, and the strongest signals are over-represented in it overall.

Assays:
Assay in all cases: glycan array binding signal (z-score within array); higher = stronger binding
Settings in all cases: glycan notation: IUPAC condensed, linker removed
Fuc(a1-2)Gal = molecular target: Fuc(a1-2)Gal
In short: (§1)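 Glycan array data came from 3228 arrays in the Consortium for Functional Glycomics database, and only arrays with an available protein sequence were kept. Glycan names were put into IUPAC-condensed notation, and columns mapping to the same glycan were averaged. The binding signal is a within-array Z-score, averaged across arrays of one protein sequence run at different concentrations or buffers and across linkers. A negative Z-score can be read as non-binding.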

[1] = molecular target: Fuc(a1-2)Gal(b1-4)Fuc(a1-3)]GlcNAc(b1-2)Man(a1-3)[Fuc(a1-2)Gal(b1-4)[Fuc(a1-3)]GlcNAc(b1-2)Man(a1-6)]Man(b1-4)GlcNAc(b1-4)GlcNAc
In short: as §1

[2] = molecular target: Fuc(a1-2)Gal(b1-4)[Fuc(a1-3)]GlcNAc
In short: as §1

[3] = molecular target: Fuc(a1-2)[Gal(a1-3)]Gal(b1-3)GalNAc
In short: as §1

[4] = molecular target: Fuc(a1-2)[Gal(a1-3)]Gal(b1-3)GlcNAc(b1-2)Man(a1-3)[Fuc(a1-2)[Gal(a1-3)]Gal(b1-3)GlcNAc(b1-2)Man(a1-6)]Man(b1-4)GlcNAc(b1-4)GlcNAc
In short: as §1

[5] = molecular target: Fuc(a1-2)[Gal(a1-3)]Gal(b1-4)[Fuc(a1-3)]Glc
In short: as §1

[6] = molecular target: Fuc(a1-2)[GalNAc(a1-3)]Gal(b1-3)GalNAc(b1-3)Gal(a1-4)Gal(b1-4)Glc
In short: as §1

[7] = molecular target: Fuc(a1-2)[GalNAc(a1-3)]Gal(b1-4)Glc
In short: as §1

[8] = molecular target: Fuc(a1-2)[GalNAc(b1-3)]Gal
In short: as §1

[9] = molecular target: Fuc(a1-3)[Gal(b1-4)]GlcNAc(b1-2)Man(a1-3)[Fuc(a1-3)[Gal(b1-4)]GlcNAc(b1-2)Man(a1-6)]Man(b1-4)GlcNAc(b1-4)[Fuc(a1-6)]GlcNAc
In short: as §1

[10] = molecular target: Fuc(a1-3)[GalNAc(b1-4)]GlcNAc
In short: as §1

[11] = molecular target: Gal(a1-3)Gal(b1-3)GlcNAc(b1-6)GalNAc
In short: as §1

[12] = molecular target: Gal(a1-3)Gal(b1-4)GlcNAc(b1-2)Man(a1-3)[Gal(a1-3)Gal(b1-4)GlcNAc(b1-2)Man(a1-6)]Man(b1-4)GlcNAc(b1-4)GlcNAc
In short: as §1

[13] = molecular target: Gal(b1-4)GlcNAc(a1-6)Gal(b1-4)GlcNAc
In short: as §1

[14] = molecular target: Gal(b1-4)GlcNAc(b1-2)Man(a1-3)[Gal(b1-4)GlcNAc(b1-2)Man(a1-6)]Man(b1-4)GlcNAc(b1-4)GlcNAc
In short: as §1

[15] = molecular target: Gal(b1-4)GlcNAc(b1-2)[Gal(b1-4)GlcNAc(b1-4)]Man(a1-3)[GlcNAc(b1-4)][Gal(b1-4)GlcNAc(b1-2)[Gal(b1-4)GlcNAc(b1-6)]Man(a1-6)]Man(b1-4)GlcNAc(b1-4)GlcNAc
In short: as §1

[16] = molecular target: Gal(b1-4)GlcNAc(b1-2)[Gal(b1-4)GlcNAc(b1-6)]Man(a1-6)[Gal(b1-4)GlcNAc(b1-2)Man(a1-3)]Man(b1-4)GlcNAc(b1-4)GlcNAc
In short: as §1

[17] = molecular target: Gal(b1-4)GlcNAc(b1-3)Gal(b1-4)GlcNAc(b1-2)Man(a1-3)[Gal(b1-4)GlcNAc(b1-3)Gal(b1-4)GlcNAc(b1-2)Man(a1-6)]Man(b1-4)GlcNAc(b1-4)[Fuc(a1-6)]GlcNAc
In short: as §1

[18] = molecular target: Gal(b1-4)GlcNAc(b1-3)Gal(b1-4)GlcNAc(b1-2)[Gal(b1-4)GlcNAc(b1-3)Gal(b1-4)GlcNAc(b1-6)]Man(a1-6)[Gal(b1-4)GlcNAc(b1-3)Gal(b1-4)GlcNAc(b1-2)Man(a1-3)]Man(b1-4)GlcNAc(b1-4)GlcNAc
In short: as §1

[19] = molecular target: Gal(b1-4)GlcNAc(b1-3)Gal(b1-4)GlcNAc(b1-3)Gal(b1-4)GlcNAc(b1-3)Gal(b1-4)GlcNAc(b1-2)Man(a1-3)[Gal(b1-4)GlcNAc(b1-3)Gal(b1-4)GlcNAc(b1-3)Gal(b1-4)GlcNAc(b1-3)Gal(b1-4)GlcNAc(b1-2)Man(a1-6)]Man(b1-4)GlcNAc(b1-4)[Fuc(a1-6)]GlcNAc
In short: as §1

[20] = molecular target: Gal(b1-4)GlcNAc(b1-3)Gal(b1-4)GlcNAc(b1-3)Gal(b1-4)GlcNAc(b1-3)Gal(b1-4)GlcNAc(b1-2)[Gal(b1-4)GlcNAc(b1-3)Gal(b1-4)GlcNAc(b1-3)Gal(b1-4)GlcNAc(b1-3)Gal(b1-4)GlcNAc(b1-6)]Man(a1-6)[Gal(b1-4)GlcNAc(b1-3)Gal(b1-4)GlcNAc(b1-3)Gal(b1-4)GlcNAc(b1-3)Gal(b1-4)GlcNAc(b1-2)Man(a1-3)]Man(b1-4)GlcNAc(b1-4)[Fuc(a1-6)]GlcNAc
In short: as §1

[21] = molecular target: Gal(b1-4)GlcNAc(b1-3)Gal(b1-4)GlcNAc(b1-3)Gal(b1-4)GlcNAc(b1-3)Gal(b1-4)GlcNAc(b1-3)Gal(b1-4)GlcNAc(b1-3)Gal(b1-4)GlcNAc(b1-2)Man(a1-3)[Gal(b1-4)GlcNAc(b1-3)Gal(b1-4)GlcNAc(b1-3)Gal(b1-4)GlcNAc(b1-3)Gal(b1-4)GlcNAc(b1-3)Gal(b1-4)GlcNAc(b1-3)Gal(b1-4)GlcNAc(b1-2)Man(a1-6)]Man(b1-4)GlcNAc(b1-4)GlcNAc
In short: as §1

[22] = molecular target: Gal3S(b1-4)[Fuc(a1-3)]GlcNAc6S
In short: as §1

[23] = molecular target: GalNAc(b1-4)GlcNAc(b1-3)GalNAc(b1-4)GlcNAc
In short: as §1

GalNAc4S6S(b1-4)GlcNAc = molecular target: GalNAc4S6S(b1-4)GlcNAc
In short: as §1

GlcA(b1-3)Gal = molecular target: GlcA(b1-3)Gal
In short: as §1

[24] = molecular target: GlcNAc(b1-2)[GlcNAc(b1-4)]Man(a1-3)[GlcNAc(b1-2)Man(a1-6)]Man(b1-4)GlcNAc(b1-4)GlcNAc
In short: as §1

GlcNAc(b1-3)Gal(b1-4)Glc = molecular target: GlcNAc(b1-3)Gal(b1-4)Glc
In short: as §1

[25] = molecular target: GlcNAc(b1-3)Gal(b1-4)GlcNAc(b1-3)Gal(b1-4)GlcNAc(b1-2)Man(a1-3)[GlcNAc(b1-3)Gal(b1-4)GlcNAc(b1-3)Gal(b1-4)GlcNAc(b1-2)Man(a1-6)]Man(b1-4)GlcNAc(b1-4)GlcNAc
In short: as §1

MurNAc(b1-4)GlcNAc = molecular target: MurNAc(b1-4)GlcNAc
In short: as §1

Neu5Ac(a2-3)Gal = molecular target: Neu5Ac(a2-3)Gal
In short: as §1

[26] = molecular target: Neu5Ac(a2-3)Gal(b1-3)GalNAc(b1-4)[Neu5Ac(a2-8)Neu5Ac(a2-3)]Gal(b1-4)Glc
In short: as §1

[27] = molecular target: Neu5Ac(a2-3)Gal(b1-3)GlcNAc(b1-2)Man
In short: as §1

[28] = molecular target: Neu5Ac(a2-3)Gal(b1-4)GlcNAc(b1-2)Man(a1-3)[GlcNAc(b1-4)][Neu5Ac(a2-3)Gal(b1-4)GlcNAc(b1-2)Man(a1-6)]Man(b1-4)GlcNAc(b1-4)GlcNAc
In short: as §1

[29] = molecular target: Neu5Ac(a2-3)Gal(b1-4)GlcNAc(b1-3)Gal(b1-4)GlcNAc
In short: as §1

[30] = molecular target: Neu5Ac(a2-3)Gal(b1-4)GlcNAc(b1-3)Gal(b1-4)[Fuc(a1-3)]GlcNAc
In short: as §1

[31] = molecular target: Neu5Ac(a2-3)Gal(b1-4)GlcNAc(b1-6)[Neu5Ac(a2-3)Gal(b1-3)]GalNAc
In short: as §1

[32] = molecular target: Neu5Ac(a2-3)Gal(b1-4)GlcNAc6S
In short: as §1

[33] = molecular target: Neu5Ac(a2-3)Gal(b1-4)[Fuc(a1-3)]GlcNAc(b1-6)[Gal(b1-3)]GalNAc
In short: as §1

[34] = molecular target: Neu5Ac(a2-6)GalNAc(b1-4)GlcNAc
In short: as §1

[35] = molecular target: Neu5Ac(a2-6)GlcNAc(b1-4)GlcNAc
In short: as §1

[36] = molecular target: Neu5Ac(a2-8)Neu5Ac(a2-8)Neu5Ac
In short: as §1

[37] = molecular target: Neu5Gc(a2-3)Gal(b1-4)[Fuc(a1-3)]GlcNAc
In short: as §1

B1: HA-11100 (Pseudomonas aeruginosa), Q02G51_PSEAB (protein)
chain: QFNPNEIKISQQGKTTLIDQSTQRAIINWKGFDVSADEAVRFNQPGVTSSTLNRVTAGQESVIAGRISAPGQVIIYNSNGVVFSGSAKVDVGSLITTTANISDEHFRQGKLIFDQPGNPDARIVNDGSISVAEKGLAAFVAPSVANNGVINARLGTVAMAAGNAATIDLYG
- glycan array binding signal (z-score) (Fuc(a1-2)Gal): -0.09
- glycan array binding signal (z-score) [1]: 3.58
- glycan array binding signal (z-score) [2]: -0.134
- glycan array binding signal (z-score) [3]: -0.312
- glycan array binding signal (z-score) [4]: 7.81
- glycan array binding signal (z-score) [5]: 0.052
- glycan array binding signal (z-score) [6]: 0.044
- glycan array binding signal (z-score) [7]: -0.174
- glycan array binding signal (z-score) [8]: -0.384
- glycan array binding signal (z-score) [9]: 3.33
- glycan array binding signal (z-score) [10]: -0.403
- glycan array binding signal (z-score) [11]: -0.463
- glycan array binding signal (z-score) [12]: 3.53
- glycan array binding signal (z-score) [13]: -0.29
- glycan array binding signal (z-score) [14]: -0.512
- glycan array binding signal (z-score) [15]: 3.28
- glycan array binding signal (z-score) [16]: 7.59
- glycan array binding signal (z-score) [17]: 10.5
- glycan array binding signal (z-score) [18]: 5.77
- glycan array binding signal (z-score) [19]: 2.99
- glycan array binding signal (z-score) [20]: 3.24
- glycan array binding signal (z-score) [21]: 1.87
- glycan array binding signal (z-score) [22]: -0.451
- glycan array binding signal (z-score) [23]: 0.008
- glycan array binding signal (z-score) (GalNAc4S6S(b1-4)GlcNAc): -0.38
- glycan array binding signal (z-score) (GlcA(b1-3)Gal): -0.243
- glycan array binding signal (z-score) [24]: -0.37
- glycan array binding signal (z-score) (GlcNAc(b1-3)Gal(b1-4)Glc): -0.359
- glycan array binding signal (z-score) [25]: 3.34
- glycan array binding signal (z-score) (MurNAc(b1-4)GlcNAc): 0.053
- glycan array binding signal (z-score) (Neu5Ac(a2-3)Gal): -0.148
- glycan array binding signal (z-score) [26]: -0.214
- glycan array binding signal (z-score) [27]: -0.402
- glycan array binding signal (z-score) [28]: -0.268
- glycan array binding signal (z-score) [29]: -0.347
- glycan array binding signal (z-score) [30]: -0.737
- glycan array binding signal (z-score) [31]: -0.222
- glycan array binding signal (z-score) [32]: -0.016
- glycan array binding signal (z-score) [33]: 4.78
- glycan array binding signal (z-score) [34]: -0.851
- glycan array binding signal (z-score) [35]: -0.421
- glycan array binding signal (z-score) [36]: -0.333
- glycan array binding signal (z-score) [37]: -0.065
